ALOX12 inh = inhibitors of human 12S-lipoxygenase ALOX12. purified 12hLO, xylenol orange hydroperoxide absorbance. Potency, µM (series often up to 108 µM), for the others: top-dose activity change, negative = inhibition, hits mostly inhibitors. 580,000 tested, 1.1% active. P18054; note: % is set by controls: 0 for no effect and ±100 for the full control effect
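Purified human 12hLO (150 nM final) in 25 mM Hepes, 0.01% Triton X-100, pH 7.0 was preincubated 15 min at room temperature with compound. Then 40 uM arachidonic acid was added, 30 min. Hydroperoxide was read by Fe-XO absorbance ratio 573/405 nm.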
VDR inhibitor = inhibitors of human vitamin D receptor | VDR-SRC2-3 peptide fluorescence polarization, 2 h | Potency, µM, without a hit: max response, negative = inhibition, actives largely listed as inhibitors | 400,000 tested, 0.93% active | AID 504847; note: % is set by controls: 0 for no effect and ±100 for the full control effect
Target sequence (P11473 whole entry, looked up): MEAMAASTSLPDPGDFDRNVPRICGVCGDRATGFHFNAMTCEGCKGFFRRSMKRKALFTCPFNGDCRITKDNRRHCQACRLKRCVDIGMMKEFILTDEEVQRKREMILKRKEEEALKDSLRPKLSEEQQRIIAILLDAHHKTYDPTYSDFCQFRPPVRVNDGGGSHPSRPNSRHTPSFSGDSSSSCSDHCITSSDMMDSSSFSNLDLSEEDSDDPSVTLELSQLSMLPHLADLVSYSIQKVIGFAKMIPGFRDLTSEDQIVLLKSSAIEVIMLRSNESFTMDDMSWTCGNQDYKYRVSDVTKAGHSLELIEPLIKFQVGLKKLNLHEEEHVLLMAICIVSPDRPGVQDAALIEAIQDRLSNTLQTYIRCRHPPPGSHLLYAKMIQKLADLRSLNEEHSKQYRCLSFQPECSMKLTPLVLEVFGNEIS
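Fluorescence polarization assay measuring small-molecule disruption of VDR binding to the coregulator peptide SRC2-3. Compounds were pin-transferred (23 nl) into the reagent mix and incubated 2 h at room temperature before reading.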
Glioma ERSR ind = induces the endoplasmic reticulum stress response in human glioma cells; 420,000 tested, 0.02% active; AID 602332; U87-MG GRP78 promoter luciferase reporter, 16 h; Potency, µM, without a hit: at the highest dose activation, hits mostly activators; note: series mostly up to about 76 µM; % of control where 0% means no effect; nearly all actives have a fitted effect of over 35% in size
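ERSR induction read as luciferase luminescence (Bright-Glo, 10 min at room temperature) in stably transfected human U87-MG glioma cells exposed to compounds for 16 h, using GRP78 as sensor.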
G9a inh = blocks human histone lysine methyltransferase G9a; G9a H3K9 monomethylation, AlphaScreen, 2 h; Potency, µM (titrated, usually from 102 µM), without a hit: at the highest dose activity, negative = inhibition, usual class: inhibitors; 350,000 tested, 8.8% active; note: % is set by controls: 0 for no effect and ±100 for the full control effect; nearly all actives have a fitted effect of over 75% in size
Target sequence (Q96KQ7 913-1193 limits assumed): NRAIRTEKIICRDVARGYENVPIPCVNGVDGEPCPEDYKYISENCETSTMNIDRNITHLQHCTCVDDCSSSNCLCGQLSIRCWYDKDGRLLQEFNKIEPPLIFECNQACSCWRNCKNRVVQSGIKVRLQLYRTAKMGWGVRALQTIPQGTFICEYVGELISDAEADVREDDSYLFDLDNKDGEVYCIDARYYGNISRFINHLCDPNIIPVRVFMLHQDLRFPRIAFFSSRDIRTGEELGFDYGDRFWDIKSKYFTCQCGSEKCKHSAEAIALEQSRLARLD
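G9a (20 nM) preincubated 15 min RT with compounds, then 500 nM biotinylated H3K9 peptide and 20 uM SAM added; 2 h RT reaction. Monomethyl-H3K9 product detected by AlphaScreen with anti-H3K9me1 antibody, streptavidin donor and anti-rabbit IgG acceptor beads.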
Sfp inh = inhibitors of Bacillus subtilis Sfp phosphopantetheinyl transferase | Biochemical Sfp PPTase activity, qHTS | Potency, µM, for inactives: largest response in the series, negative = inhibition, actives largely listed as inhibitors | AID 1490 | 310,000 tested, 3.5% active | Q9F4F7;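 note: the enzyme is Sfp with the accession as filed and its product quenches rhodamine fluorescence; 0% = enzyme reaction without inhibitor and -100% = no enzyme wells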
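Compounds were incubated with enzyme (final 15 nM) for 15 min at room temperature before substrate addition started the reaction. Fluorescence at 525 nm excitation, 598 nm emission was recorded immediately and after 30 minutes.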
Starred values were filed as active, the others as inactive; [ ] = dose if it differs, or a comment. The entries come from a sample that favours hits as a whole. Calls come from the whole dose curve; as a rule, active = well fitted curve in the direction sought with a large enough effect; inconclusive = small, poorly fitted or top-dose-only effect, or another doubt; inactive = no such curve, though single readings can be large; an effect the other way counts as inactive or inconclusive. Potency is the fitted concentration of half-maximal effect.

For Cc1ccc(-c2ccc(OCC(=O)Nc3ccc(C(=O)N(C)C)cc3)cc2)cc1 the results were ALOX12 inh -3.8%.
`Cc1ccccc1C(=O)NC(c1ccccc1)C(C)(C)C` (stereo not drawn) gave ALOX12 inh 14.9%.
Screening CCn1c2ccccc2c2cc(NC(=O)c3ccc([N+](=O)[O-])cc3)ccc21 returned ALOX12 inh 48.3%, VDR inhibitor 3.1%, Glioma ERSR ind 0.7%, G9a inh inconclusive and Sfp inh -20.3%.
CCCCCC/C(=N\NC(N)=O)c1ccccc1 was read as ALOX12 inh -4.4%.
`O=C(O)C1CSC(c2coc3ccccc3c2=O)N1` (stereo not drawn) gave ALOX12 inh -34.1%, VDR inhibitor inconclusive, Glioma ERSR ind 0.0%, G9a inh inconclusive and Sfp inh 44.7µM*.
Screening COc1ccc2c(C)cc(SCC(=O)Nc3ccc(Cl)cn3)nc2c1 returned ALOX12 inh -19.3%, VDR inhibitor 2.3%, Glioma ERSR ind -1.5%, G9a inh 12.6µM* and Sfp inh -17.1%.
For Cc1ccc(-c2nn(-c3ccccc3)cc2/C=C/C(=O)O)o1 the results were ALOX12 inh 36.8%, VDR inhibitor -9.9%, Glioma ERSR ind 7.2%, G9a inh 28.2µM* and Sfp inh -104.2%.
COc1ccc(OCC(=O)NC2CCCN(Cc3ccc(Cl)cc3)C2)cc1 (stereo not drawn) was read as ALOX12 inh 15.8µM*, VDR inhibitor 1.4%, Glioma ERSR ind -1.1% and Sfp inh -2.8%.
Screening Cc1ccc(CSCCNC(=O)CN(c2cc(C)ccc2C)S(C)(=O)=O)cc1 returned ALOX12 inh -13.3%, VDR inhibitor 14.7%, Glioma ERSR ind -6.7%, G9a inh 43.5%[12.7 µM] and Sfp inh 11.1%.
Screening Cc1cccc(-c2nc(C#N)c(NCc3ccccc3)o2)c1 returned ALOX12 inh 50.1µM*.
Cc1ccc(-n2c(C)n[nH]c2=S)cc1C was read as ALOX12 inh inconclusive, VDR inhibitor -4.4%, Glioma ERSR ind -4.9%, G9a inh 5.01µM* and Sfp inh 0.1%.
`O=C(Nc1ccc2c(c1)OCCO2)c1cc2c(s1)-c1ccc(Cl)cc1S(=O)(=O)C2` gave ALOX12 inh -24.3%.
Screening Cc1cc(NC(=O)c2nc3ccccc3nc2N2CCCCC2)ccc1Br returned ALOX12 inh 14.9%.
`Nc1c(C(=O)c2cccs2)oc2ccccc12` gave ALOX12 inh 0.0%, VDR inhibitor -6.2%, Glioma ERSR ind 6.7%, G9a inh 27.5% and Sfp inh -7.9%.
For Cc1c(C(=O)N2CCCC2)oc2c1-c1[nH]ncc1CC2 the results were ALOX12 inh inconclusive, VDR inhibitor -26.2%, Glioma ERSR ind 0.7%, G9a inh 50.1µM* and Sfp inh inconclusive.
`CCOc1ccc(NC(=O)c2cc3cc(OCC)ccc3n2C)cc1` gave ALOX12 inh 56.7%.
For O=C(c1cnccn1)N1CC(=O)N2[C@@H](CO)[C@H](c3ccc(Br)cc3)[C@@H]2C1 the results were ALOX12 inh 10µM*.
Screening COc1cc(C2NC(=S)NC(O)(C(F)(F)F)C2C(=O)c2cccs2)cc(OC)c1O (stereo not drawn) returned ALOX12 inh -24.1%, VDR inhibitor -1.3%, Glioma ERSR ind -4.0%, G9a inh 79.4µM* and Sfp inh -15.7%.
For CCn1cc(C(=O)O)c(=O)c2cnc(N3CCN(C(=S)Nc4ccccc4Cl)CC3)nc21 the results were ALOX12 inh -25.4%, VDR inhibitor 5.0%, Glioma ERSR ind -0.8%, G9a inh 56.2µM* and Sfp inh 18.4%.
CC(C)OC(=O)c1cccnc1SCC(=O)N(C)c1ccccc1 was read as ALOX12 inh 18.3%, VDR inhibitor 8.3%, Glioma ERSR ind -1.5%, G9a inh 3.2% and Sfp inh -4.4%.
N#Cc1c(-c2cccnc2)c2c([nH]c1=S)CCCC2 was read as ALOX12 inh inconclusive, VDR inhibitor -24.1%, Glioma ERSR ind -3.6%, G9a inh 0.708µM* and Sfp inh 28.2µM*.
CC(Oc1cccc(Cl)c1)c1nc(-c2ccncc2)no1 (stereo not drawn) was read as ALOX12 inh -7.0%.
`COc1ccc(C(=O)Nc2ccccc2C(=O)NCc2cccnc2)cc1OC` gave ALOX12 inh -9.3%, VDR inhibitor -12.2%, Glioma ERSR ind -4.9%, G9a inh 70.8µM* and Sfp inh 16.9%.
`CCCC1(C)C(C#N)(C#N)C1(C#N)C#N` gave VDR inhibitor 10µM*, Glioma ERSR ind -14.4% and G9a inh 8.91µM*.
N#C/C(=C\c1ccccc1)c1nc2ccccc2[nH]1 was read as ALOX12 inh 24.7%.
For CCOc1ccc(N2C(=O)CC(NCC#N)C2=O)cc1 (stereo not drawn) the results were ALOX12 inh -3.5%, VDR inhibitor -5.9%, Glioma ERSR ind -3.5% and Sfp inh 56.2µM*.
Screening O=C(Nc1cccc2ccccc12)O[C@@H]1CO[C@H]2[C@@H]1OC[C@@H]2NS(=O)(=O)Cc1ccccc1 returned ALOX12 inh 0.5%.
For COC(=O)/C=C/c1cc(O)ccc1O the results were ALOX12 inh -4.1%, VDR inhibitor -6.1%, Glioma ERSR ind -3.7%, G9a inh 2.82µM* and Sfp inh 50.1µM*.
Cc1ccc(C)c(C(C)NC(=S)NC2CCCCC2)c1 (stereo not drawn) was read as ALOX12 inh 44.7µM*, VDR inhibitor 3.8%, Glioma ERSR ind -7.5%, G9a inh 48.2% and Sfp inh 4.4%.
`CCn1cc(C(=O)O)c(=O)c2cnc(N3CCN(C(=S)Nc4ccc(F)cc4)CC3)nc21` gave ALOX12 inh -1.5%, VDR inhibitor 3.8%, Glioma ERSR ind -2.4%, G9a inh 25.9% and Sfp inh -12.8%.
Screening CC(=NNS(=O)(=O)c1ccc([N+](=O)[O-])cc1)c1ccc(C)cc1 returned ALOX12 inh inconclusive, VDR inhibitor 9.6% and Glioma ERSR ind -7.5%.
COc1ccc(C2C=C(c3ccccc3)Nc3nnnn32)cc1 (stereo not drawn) was read as ALOX12 inh -15.7%, VDR inhibitor -10.4%, Glioma ERSR ind 0.3%, G9a inh 50.1µM* and Sfp inh -11.4%.
`COc1ccc(-c2csc(NC(=O)CC(NC(C)=O)c3ccccc3)n2)cc1OC` (stereo not drawn) gave ALOX12 inh -1.1%, VDR inhibitor -2.5%, Glioma ERSR ind -2.2%, G9a inh 25.1µM* and Sfp inh 27.2%.
For Cc1c(CCC(=O)NC2(C)CCS(=O)(=O)C2)c(=O)oc2cc(O)ccc12 (stereo not drawn) the results were ALOX12 inh 2.1%.
O=[N+]([O-])/C=C/c1cc2ccccc2[nH]1 was read as ALOX12 inh 39.2%, VDR inhibitor inconclusive, Glioma ERSR ind inconclusive, G9a inh 17.8µM* and Sfp inh -6.6%.
COc1ccc(NC(=O)c2nc(-c3ccccc3)oc2C)cc1 was read as ALOX12 inh 0.8%.

Screening data from PubChem.
